Screening results: PubChem BioAssay, National Center for Advancing Translational Sciences (NCATS)
MCF10A rereplic – inducers of DNA re-replication in MCF 10A breast cells; Potency, µM (doses to about 46.1 µM), for inactives: top-dose activity, positive = re-replication, hits mostly activators; MCF 10A DNA re-replication, Hoechst nuclear intensity, 48 h; AID 624296; 350,000 compounds, 2.9% hits; note: % of control where 0% means no effect; nearly all actives have a fitted effect of over 50% in size
KB-3-1 tox – kills parental KB-3-1 adenocarcinoma cells; KB-3-1 viability, CellTiter-Glo ATP luminescence, 72 h; AID 1347075; Potency, µM (top dose mostly 46.1 µM), hits mostly cytotoxic; 400,000 compounds, 1.4% hits; note: % is set by controls: 0 for no effect and ±100 for the full control effect; nearly all actives have a fitted effect of over 60% in size
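Luminescent ATP read-out (CellTiter-Glo) measures survival of drug-naive KB-3-1 cells after 72 h compound exposure at 37 °C. Titration series was screened from lowest to highest concentration, with DMSO vehicle plates as background controls.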
HT1080NT lethal – kills 2HG-producing HT-1080-NT fibrosarcoma cells | HT-1080-NT fibrosarcoma viability, CellTiter-Glo ATP luminescence, 48 h | Potency, µM (titrated, usually from 46.1 µM), inactives show at the highest dose activity, negative = less viability, actives largely listed as cytotoxic | 360,000 compounds, 1.6% hits;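 note: NT is the 2HG producing partner of a matched IDH1 knockdown line; 0% = DMSO-treated cells and -100% = media-only wells without cells; nearly all actives have a fitted effect of over 55% in size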
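Fibrosarcoma NT cells, 750 per well in 5% FBS RPMI, were exposed to compound for 48 hours. Viability: CellTiter-Glo luminescence.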
SW480 rereplic – DNA re-replication induction in SW480 cells | SW480 DNA re-replication, Hoechst DNA content imaging, 48 h | Potency, µM (series often up to 46.1 µM), for inactives: at the top dose re-replication activation, usual class: activators | 340,000 compounds, 1.8% hits; note: % of control where 0% means no effect; nearly all actives have a fitted effect of over 55% in size
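Readout is total intensity of Hoechst-stained nuclei, excited at 405 nm and collected at 500-530 nm. Compound treatment lasted 48 hr at 37 C in 5% CO2 before staining.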
HT1080 IDH1KD tx – HT-1080 IDH1 knockdown cell toxicity (counter line); 360,000 compounds, 2% hits; AID 686971; HT-1080 IDH1 knockdown viability, ATP luminescence, 48 h; Potency, µM (titrated, usually from 46.1 µM), without a hit: top-dose activity, negative = toxicity, hits mostly cytotoxic;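 note: 0% = DMSO wells and -100% = cell-free medium wells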
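CellTiter-Glo luminescence after 48 h compound exposure at 37 degrees C of IDH1-knockdown HT-1080 cells in 5% FBS RPMI. %Activity scaled between DMSO wells and cell-free media wells, with curves fitted and assigned curve classes.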
KB-V1 cytotox – kills drug-selected multidrug resistant KB-V1 cells | KB-V1 MDR cells viability, CellTiter-Glo, 72 h | Potency, µM (top dose mostly 46.1 µM), usual class: cytotoxic | 400,000 compounds, 3.4% hits; note: % is set by controls: 0 for no effect and ±100 for the full control effect; nearly all actives have a fitted effect of over 60% in size
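Drug-selected KB-V1 cells, grown in DMEM lacking phenol red with 10% FBS, receive compound titrations; after three days at 37 degrees C, surviving cell ATP is quantified by CellTiter-Glo luminescence and responses normalized and curve-fitted.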
Starred values were filed as active, the others as inactive; i = inactive; u = inconclusive; x = no result shown; [ ] = remark or other dose. Hits are enriched below; roughly 7.9% of the tested compounds scored in any of these assays. Calls come from the whole dose curve; as a rule, active = well fitted curve in the direction sought with a large enough effect; inconclusive = small, poorly fitted or top-dose-only effect, or another doubt; inactive = no such curve, though single readings can be large; an effect the other way counts as inactive or inconclusive. Potency is the fitted concentration of half-maximal effect.

SMILES	MCF10A rereplic	KB-3-1 tox	HT1080NT lethal	SW480 rereplic	HT1080 IDH1KD tx	KB-V1 cytotox
O=C(COC(=O)Cc1ccc(Br)cc1)NCc1ccccc1	x	i	3%	x	3%	i
Fc1ccc(C[n+]2csc3ccccc32)cc1	u	i	7%	8%	2%	i
CCN1CCN(CC(=O)Nc2sc3c(c2C#N)CCC(C)C3)CC1 (stereo unspecified)	u	u	18µM*	u	u	u
CCOC(=O)c1c(-c2ccc(OC)cc2)csc1/N=C/N(C)C	9%	u	-1%	-4%	-1%	23µM*
O=S(=O)(c1ccc(N2CCCC2c2nc3ccccc3s2)nc1)N1CCOCC1 (stereo unspecified)	4%	i	-9%	-1%	-10%	8.2µM*
C/C(N)=C(/C#N)C(=O)CSc1nn(-c2ccc(Cl)cc2)c(=S)s1	u	i	-1%	u	-10%	i
CCN(CC)S(=O)(=O)c1ccc(N2CCN(C)CC2)c(NC(=O)CSCC(=O)Nc2cccc(C)c2)c1	u	i	-3%	-37%	-1%	i
Cc1ccc(S(=O)(=O)N(C)CC(=O)N(CC(C)C)C2CCS(=O)(=O)C2)cc1 (stereo unspecified)	4%	i	7%	4.1µM*	11%	i
CCOC(=O)/C=C1\CN(Cc2cc(OC)c(OC)c(OC)c2)S(=O)(=O)c2ccc(C(F)(F)F)cc21	1%	u	0%	u	-6%	u
CCCOc1ccc(Br)cc1/C=N/NC(=O)c1cc(OC)c(OC)c(OC)c1	-1%	i	-6%	-7%	3%	i
Cn1c(=O)[nH]c(=O)c2c1nc(NCc1ccccc1)n2CCCc1ccccc1	2%	i	-21%	-3%	1%[9.24 µM]	12µM*
CCN(CC)C(=O)C(C)N(C#N)c1nc(NC(C)C)nc(NC(C)C)n1 (stereo unspecified)	4%	i	7%	2%	-4%	9.2µM*
COc1ccccc1N1CCN(/N=C/c2ccc(O)c(O)c2)CC1	17%	i	-9%	13µM*	u	i
CCOC(=O)N1CCN(S(=O)(=O)Cc2ccccc2)CC1	2%	i	9%	-1%	5%	i
CN(C)c1ccc(/C=C2\CCc3cc(N)ccc32)cc1	x	i	x	x	x	i
CSc1ccc(NC(=O)C2(C)CCN2C(=O)Cc2ccc(C(C)(C)C)cc2)cc1 (stereo unspecified)	x	u	u	x	u	16µM*
C#CCNC(=O)c1ccc2sc([C@@H]3O[C@H](CO)[C@H](O)[C@H](O)[C@H]3O)nc2c1	x	i	24%	x	26%	i
COCCNC(=O)C1(C)CCN(C(=O)COc2ccc(Cl)cc2Cl)C1 (stereo unspecified)	x	i	1%	x	8%	i
O=C(COC(=O)c1cc([N+](=O)[O-])ccc1NCCO)c1ccccc1	-1%	u	-7%	u	1%	21µM*
CCOc1ccccc1NC(=S)Nc1ncccc1C	18µM*	18µM*	u	u	u	21µM*
C=CCn1c(O)c(N=NC(=O)CNC(=O)c2ccco2)c2ccccc21	18µM*	u	u	16µM*	21µM*	u
COc1ccc(NC(=O)CCCSc2ccccc2)cc1S(N)(=O)=O	2%	i	1%	0%	0%	i
Cc1cc(C)cc(NC(=O)CN(c2cc(C(F)(F)F)ccc2Cl)S(=O)(=O)c2ccccc2)c1	x	i	x	x	x	i
CCc1nnc(NS(=O)(=O)c2ccc(NC(=O)c3ccccc3O)cc2)s1	0%	i	2%	-4%	4%	i
C[C@@H]1CN([C@H](C)CO)C(=O)CCCn2cc(nn2)CO[C@H]1CN(C)C(=O)Nc1cccc(F)c1	x	i	7%	x	3%	i
SMILES	MCF10A rereplic	KB-3-1 tox	HT1080NT lethal	SW480 rereplic	HT1080 IDH1KD tx	KB-V1 cytotox
COc1ccc(C(=O)NCCNc2nc3cc(C)cc(C)c3cc2C#N)cc1	x	i	u	x	u	u
CCOC(=O)C1CCN(c2cc(C)nc3cc(-c4cccc(F)c4)nn23)CC1	4.1µM*	i	8%	u	15%	i
CCN(C1CCCCC1)S(=O)(=O)c1ccc(S(=O)(=O)NCc2ccncc2)cc1	-1%	i	u	0%	u	7.3µM*
COc1ccccc1NCC(O)COc1ccc(C(C)(C)C)cc1 (stereo unspecified)	u	i	16µM*	2%	16µM*	i
CC(=O)NC(c1ccc(C(C)C)cc1)c1ccc2cccnc2c1O (stereo unspecified)	u	0.65µM*	u	0.82µM*	u	u
CCOC(=O)N1CCC(NC(=O)c2ccc3c(c2)N(Cc2ccccc2C)C(=O)c2ccccc2S3=O)CC1 (stereo unspecified)	x	i	x	x	x	u
O=C(CNCc1ccccc1)Nc1ccc(Cl)cc1	18µM*	10µM*	8.2µM*	u	8.2µM*	u
Cc1cc(OCc2cccc(Cl)c2)c(C)cc1CN1CCOCC1	18%	i	-6%	0%	-21%	i
COc1ccccc1CNC(=O)C1CCN(S(=O)(=O)c2ccc3c(c2)NC(=O)CO3)CC1	-5%	i	1%	-20%	0%	i
C=CCOc1ccccc1CNc1ccccc1C	u	i	6%	8.2µM*	8%	i
CCCOc1ccc2nc(NC(=O)OC)[nH]c2c1	4.6µM*	x	x	2.9µM*	x	x
C[n+]1ccc(/C=C/c2ccc(F)cc2)c2ccccc21	x	i	x	x	x	i
NC(=O)Cn1c(=O)n(CCc2ccccc2)c(=O)c2c3c(sc21)CCCC3	-6%	i	12%	u	-3%	4.1µM*
Cc1cc(/C=C2\SC(=S)N(Cc3ccco3)C2=O)c(C)n1-c1ccccc1	5.8µM*	i	8%	-2%	14%	i
COC(=O)[C@@]12C[C@@H](CC(=O)N3CCCC3)C(=O)N(Cc3cccc4ccccc34)C1=CCC(C)(C)C2	x	u	u	x	-27%	13µM*
O=C(C1CC(=O)N(c2ccccc2)C1)N1CCN(c2ccccc2F)CC1 (stereo unspecified)	-15%	i	4%	1%	10%	u
CCCN(CCC)S(=O)(=O)c1ccc(C(=O)N2CCCc3ccccc32)cc1	23µM*	u	4%	u	3%	u
Cc1cc(N2CCN(c3cccc(C(F)(F)F)c3)CC2)n2ncnc2n1	-3%	u	3%	-3%	8%	i
